Data on 33 molecules can be found in PubChem BioAssay (Tox21).

Each structure is given as a SMILES string. A number with no mark means an inactive call. Inconclusive results are not listed. Calls of active or inactive are those of the source. Unless noted, the call rests on the fitted dose curve; in most records, active means well fitted curve in the direction sought with a large enough effect in the repeat runs; inconclusive means weak or mixed curves; inactive means no such curve, though single readings can be large; an effect the other way counts as inactive or inconclusive.

A short description of assay [1]: qHTS assay to identify small molecule agonists of the sonic hedgehog signaling (Shh) pathway - cell viability counter screen (AID 1259366). Further: nearly all actives have a fitted effect of over 50% in size. The gist of the method: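 Cytotoxicity counter screen run in the same wells as the Shh reporter assay. NIH/3T3 cells carrying a Gli1 response element–driven luciferase were treated with DMSO-dissolved compounds for 24hr, and live-cell protease activity was measured with CellTiter-Fluor.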
Background: In qHTS, concentration-response curves come from the screen itself.

The nature of assay [2]: qHTS assay to identify small molecule antagonists of the sonic hedgehog signaling (Shh) pathway - cell viability counter screen (AID 1259367). Further: nearly all actives have a fitted effect of over 55% in size. The gist of the method:
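Viability was read by CellTiter-Fluor fluorescence in the same wells, reagent added 23 hr into compound treatment and incubated 1 hr at 37C. The 3T3 Gli1-Luc reporter cells (2,000/well) received conditioned medium after compound and ran 24 hr.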

The nature of assay [3]: qHTS assay to identify small molecule agonists of the sonic hedgehog signaling (Shh) pathway (AID 1259368; calls by dose curve;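 further: NIH/3T3-derived 3T3Gli1-Luc cells carrying a stable Gli1-driven firefly luciferase reporter; series mostly up to about 92 µM; nearly all actives have a fitted effect of over 15% in size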). A digest of the protocol:
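Cells of a mouse NIH/3T3 clone stably expressing luciferase under the Gli1 transcriptional response element are exposed to test chemicals for 24 hr at 37 C. Pathway activation is detected as a rise in luminescence.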

Assay [4] can be described thus: qHTS assay to identify small molecule antagonists of the sonic hedgehog signaling (Shh) pathway (AID 1259369; calls by dose curve; further: nearly all actives have a fitted effect of over 45% in size; further: potency means the concentration at half of the fitted maximal effect). A digest of the protocol: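 Cells are plated and held 4hr at 37 C, compounds (DMSO) are pinned in, conditioned medium is added to stimulate the pathway, and after 24hr luciferase reagent is added for 30min before luminescence is read.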
The nature of assay [5]: qHTS assay to identify small molecule agonists of the estrogen receptor beta (ER-beta) signaling pathway - cell viability counter screen (AID 1259380). Further: nearly all actives have a fitted effect of over 30% in size. Further: potency means the concentration at half of the fitted maximal effect. A digest of the protocol:
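Cytotoxicity is measured in parallel with the reporter screen: after 16 hr compound exposure at 37C and a 2 hr LiveBLAzer step, CellTiter-Glo is added to the same ER-beta-UAS-bla HEK293T wells and luminescence read after 30 min.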

Assay [6] can be described thus: qHTS assay to identify small molecule antagonists of the estrogen receptor beta (ER-beta) signaling pathway - cell viability counter screen (AID 1259382).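 Further: HEK293T cells carrying ER-beta-UAS-bla reporter stimulated with estradiol; series mostly up to about 92 µM; nearly all actives have a fitted effect of over 55% in size.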 A digest of the protocol:
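Cytotoxicity counter screen multiplexed with the beta-lactamase antagonist assay: GripTite HEK293T ER-beta-bla cells were treated 16 hr with test chemicals in the presence of 1nM 17-beta-estradiol, and viability was measured by CellTiter-Glo.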

Assay [7] in a line: qHTS assay to identify small molecule agonists of the androgen receptor (AR) signaling pathway in the presence of an antagonist - cell viability counter screen (AID 1259379).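 Further: MDA-kb2 human breast cancer cells carrying an MMTV luciferase reporter; series mostly up to about 92 µM; nearly all actives have a fitted effect of over 25% in size.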 The gist of the method:
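Cytotoxicity is assessed by CellTiter-Fluor in MDA-kb2 cells carrying an MMTV-driven luciferase reporter. Cells receive 3.0uM nilutamide plus compounds at 15 concentrations and incubate 16 hr at 37C without CO2 before fluorescence reading.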

In assay [8] the target is Androgen receptor (Homo sapiens) (UniProt P10275). Kind of assay: qHTS assay to identify small molecule agonists of the androgen receptor (AR) signaling pathway in the presence of an antagonist (AID 1259381; calls by dose curve; further: nearly all actives have a fitted effect of over 15% in size). A digest of the protocol: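 Agonist-mode confirmation screen: human MDA-kb2 cells stably expressing luciferase under an MMTV promoter bearing AR and GR response elements, co-treated with 3.0uM nilutamide (final). Luminescence measured after 16hr compound incubation.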
Sequence of Androgen receptor (Homo sapiens) (P10275 whole entry, looked up): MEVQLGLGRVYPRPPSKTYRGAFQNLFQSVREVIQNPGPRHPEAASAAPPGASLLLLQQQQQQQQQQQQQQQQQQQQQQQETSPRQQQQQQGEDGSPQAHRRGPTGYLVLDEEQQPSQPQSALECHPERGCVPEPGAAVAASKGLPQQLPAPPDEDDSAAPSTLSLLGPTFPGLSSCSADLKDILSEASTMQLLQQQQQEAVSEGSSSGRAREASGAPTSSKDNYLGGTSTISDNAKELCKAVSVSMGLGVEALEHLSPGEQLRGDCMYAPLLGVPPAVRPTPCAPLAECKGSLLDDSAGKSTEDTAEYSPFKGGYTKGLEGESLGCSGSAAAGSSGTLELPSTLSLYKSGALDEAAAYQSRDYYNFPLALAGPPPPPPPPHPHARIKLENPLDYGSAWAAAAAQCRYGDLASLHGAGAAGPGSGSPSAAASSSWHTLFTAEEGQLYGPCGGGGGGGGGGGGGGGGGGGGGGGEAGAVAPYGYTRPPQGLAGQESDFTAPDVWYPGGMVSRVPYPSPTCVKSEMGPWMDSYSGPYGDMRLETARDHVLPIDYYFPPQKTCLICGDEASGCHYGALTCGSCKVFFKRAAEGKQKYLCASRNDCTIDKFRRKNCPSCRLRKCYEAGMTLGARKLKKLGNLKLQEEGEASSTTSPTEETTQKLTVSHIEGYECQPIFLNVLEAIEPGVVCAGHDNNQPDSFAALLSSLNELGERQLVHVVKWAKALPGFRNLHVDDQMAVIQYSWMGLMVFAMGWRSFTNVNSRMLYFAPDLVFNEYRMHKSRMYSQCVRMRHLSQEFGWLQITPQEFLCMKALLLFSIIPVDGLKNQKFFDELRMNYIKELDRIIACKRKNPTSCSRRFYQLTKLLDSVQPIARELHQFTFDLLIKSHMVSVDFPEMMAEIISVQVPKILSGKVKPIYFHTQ

Assay [9] addresses Estrogen receptor beta (Homo sapiens) (UniProt Q92731). Put plainly: qHTS assay to identify small molecule antagonists of the estrogen receptor beta (ER-beta) signaling pathway (AID 1259378; active means well fitted inhibition curve with a large enough effect in the signal ratio in the repeat runs, not every such curve was filed as active; the % refers to the signal ratio). A digest of the protocol: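 Antagonist mode: compounds added to beta-lactamase reporter HEK293T ER-beta-UAS cells stimulated with E2 (1nM final), 16 hr at 37C. LiveBLAzer B/G FRET substrate, 2 hours room temperature, fluorescence read-out.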
On the % scale 0 is the no-effect control and ±100 the full control effect.

Sequence of Estrogen receptor beta (Homo sapiens) (Q92731 whole entry, looked up): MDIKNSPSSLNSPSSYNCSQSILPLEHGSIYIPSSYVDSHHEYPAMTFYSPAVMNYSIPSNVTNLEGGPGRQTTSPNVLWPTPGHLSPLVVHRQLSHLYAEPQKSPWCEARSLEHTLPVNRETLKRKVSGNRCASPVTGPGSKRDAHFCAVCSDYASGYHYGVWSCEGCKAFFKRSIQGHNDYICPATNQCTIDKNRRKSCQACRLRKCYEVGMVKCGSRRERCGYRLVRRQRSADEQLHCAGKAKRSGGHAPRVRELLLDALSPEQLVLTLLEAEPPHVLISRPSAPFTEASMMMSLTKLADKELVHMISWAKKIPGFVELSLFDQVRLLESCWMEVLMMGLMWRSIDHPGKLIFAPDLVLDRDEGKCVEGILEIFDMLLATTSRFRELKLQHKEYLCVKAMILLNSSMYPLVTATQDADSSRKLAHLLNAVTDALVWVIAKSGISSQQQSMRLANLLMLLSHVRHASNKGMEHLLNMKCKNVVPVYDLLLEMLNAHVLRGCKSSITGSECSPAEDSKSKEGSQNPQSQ

With `O=P(O)(O)C(O)(Cc1cccnc1)P(=O)(O)O`, the call in [1], in assay [2], in [3] and in assay [6] was inactive. In addition, the Potency result in assay [4] and in [5] was “inactive” each time.

`CC(C)(O)CCCC1=CCC(C=O)CC1` (stereo not drawn): the outcome in assay [1], in assay [2], in assay [3], in assay [7] and in assay [6] was inactive. Besides, the Potency result in assay [4] and in assay [5] was “inactive” in each case.

For `CC(=O)c1ccc2ccc3ccccc3c2c1`, the call in assay [1], in assay [2], in [3], in assay [7] and in assay [6] was inactive. For the same molecule, in assay [4], the Potency result is “inactive”.

Take `Nc1cc(S(=O)(=O)O)ccc1O`: the molecule was classed as inactive in assay [1], in assay [2], in assay [3], in assay [7], in [8] and in [6]. The Potency result in [4] and in [5] was “inactive” each time.

For `Cc1ccccc1C#N`, the outcome in assay [1], in [2], in assay [3], in [7] and in assay [6] was inactive. Further, the Potency result in assay [4] and in assay [5] was “inactive” each time.

For the molecule `COC(=O)c1ccc(NC(C)=O)cc1OC`, the molecule was classed as inactive in assay [1], in [2], in assay [3], in [7], in [8] and in [6]. Besides, the Potency entry in [4] and in [5] was “inactive” throughout.

On to `O=c1c(O)c(O)c1=O`, for which the molecule was classed as inactive in assay [1], in assay [2], in assay [3], in assay [7] and in [6]. Moreover, the Potency entry in assay [4] and in assay [5] was “inactive” in each case.

As to `NC[C@H]1O[C@H](O[C@H]2[C@H](O)[C@@H](O[C@H]3O[C@H](CO)[C@@H](O)[C@H](N)[C@H]3O)[C@H](N)C[C@@H]2N)[C@H](N)[C@@H](O)[C@@H]1O`, the viability change, negative = cytotoxic in assay [1] is 0.901% [at 19 µM]; in assay [2], 3.49% [at 19 µM]. The activity change in [3] was 0.032% [at 18.9 µM]. In assay [4], the activity change, negative = inhibition was 16.7% [at 19 µM]. Further, the activity change, negative = cytotoxicity in assay [7] was -5.29% [at 19 µM]; in [5], 2.53% [at 19 µM]; in assay [6] it was 7.91% [at 19 µM].

Regarding `CSC(=O)c1cccc2nnsc12`, the call in [1], in assay [2], in assay [3], in assay [7], in assay [8] and in assay [6] was inactive. Moreover, the Potency entry in assay [4] and in assay [5] was “inactive” in each case.

For the molecule `CC(=O)OC1CCC(C(C)(C)C)CC1` (stereo not drawn), the outcome in assay [1], in assay [2], in assay [3], in [7], in [8] and in [6] was inactive. For the same molecule, the Potency entry in assay [4] and in [5] was “inactive” throughout.

As for `N#Cc1ccccc1C#N`, the result in assay [1], in [2], in assay [3], in [7], in assay [8] and in assay [6] was inactive. Also, the Potency result in assay [4] and in assay [5] was “inactive” in each case.

`CC/C=C\CCOC(=O)c1ccccc1`: the molecule was called inactive in assay [1], in assay [2], in assay [3], in assay [7], in assay [8] and in assay [6]. The Potency result in [4] and in [5] was “inactive” in each case.

`Cc1ccc(Br)cc1`: the result in assay [1], in assay [2], in assay [3] and in [6] was inactive. The Potency entry in [4] and in assay [5] was “inactive” each time.

Take `Cc1ccc(S(=O)(=O)NC(=O)NN2CC3CCCC3C2)cc1` (stereo not drawn): the molecule was called inactive in assay [1], in assay [2], in [3] and in assay [6]. Moreover, the Potency entry in [4] and in [5] was “inactive” each time.

As to `CCOC(=O)COc1ccc2c(C)c(CCN(CC)CC)c(=O)oc2c1Cl`, the call in [1], in assay [2], in [3], in assay [7] and in assay [6] was inactive. For the same molecule, the Potency entry in assay [4] and in assay [5] was “inactive” in each case.

In the case of `O=C1CCCc2c(O)cccc21`, the outcome in assay [1], in assay [2], in assay [3], in [7], in assay [8] and in assay [6] was inactive. For the same molecule, the Potency entry in assay [4] and in [5] was “inactive” in each case.

`CO/N=C(\C(=O)O)c1csc(NC(=O)CCl)n1`: the molecule was called inactive in assay [1], in assay [2], in assay [3] and in assay [6]. Further, the Potency result in assay [4] and in [5] was “inactive” throughout.

With `CCCCNCC`, the outcome in assay [1], in assay [2], in [3] and in assay [6] was inactive. Moreover, the Potency entry in assay [4] and in assay [5] was “inactive” throughout.

`CCC(=O)OCCOc1ccccc1`: the outcome in assay [1], in assay [2], in assay [3], in assay [7] and in [6] was inactive. Further, the Potency entry in assay [4] and in assay [5] was “inactive” throughout.

As for `CC(=O)OC/C=C(/C)CCC=C(C)C`, the call in assay [1], in [2], in assay [3] and in assay [6] was inactive. Besides, the Potency entry in [4] and in assay [5] was “inactive” throughout.

With `CC12CCCC=C1C(=O)OC2=O` (stereo not drawn), the result in [1], in [2], in [3], in assay [7], in [8] and in assay [6] was inactive. The Potency result in [4] and in assay [5] was “inactive” throughout.

Consider `O=C(O)Cc1ccccc1Oc1ccc(Cl)cc1Cl`, for which the molecule was called inactive in assay [1], in assay [2], in assay [3], in assay [7] and in assay [6]. Further, the Potency entry in assay [4] and in assay [5] was “inactive” in each case.

In the case of `Cc1cc2c(cc1CC(=O)c1sccc1S(=O)(=O)Nc1onc(C)c1Cl)OCO2`, the result in assay [1], in assay [2], in assay [3], in assay [9] and in assay [6] was inactive. Further, the Potency result in assay [4] was “inactive”.

On to `CC1(C)C(=O)C(C)(C)C1=O`, for which the molecule was called inactive in [1], in [2], in assay [3], in assay [7], in assay [8] and in [6]. The Potency entry in [4] and in assay [5] was “inactive” in each case.

With `CCCCCC(=O)CC`, the outcome in assay [1], in assay [2], in assay [3], in assay [7] and in assay [6] was inactive. For the same molecule, the Potency entry in [4] and in assay [5] was “inactive” throughout.

Take `O=C(CCBr)N1CCN(C(=O)CCBr)CC1`: the outcome in assay [1], in [2], in assay [3], in [7] and in [6] was inactive. Also, the Potency result in assay [4] and in assay [5] was “inactive” in each case.

Consider `CC(C)(C)OC(=O)c1ccccc1C(=O)O`, for which the call in [1], in assay [2], in [3], in [7] and in assay [6] was inactive. In addition, the Potency entry in assay [4] and in assay [5] was “inactive” throughout.

Consider `CC(C)OC(=O)C(C(=O)OC(C)C)=C1SC=CS1`, for which the molecule was classed as inactive in [1], in [2], in [3], in assay [7] and in assay [6]. In addition, the Potency in [4] was 4.73 µM (active); in assay [5], 18.8 µM (active).

As for `NNC(=O)CCCCC(=O)NN`, the molecule was called inactive in assay [1], in assay [2], in [3], in [7] and in [6]. Further, the Potency entry in assay [4] and in [5] was “inactive” each time.

Turning to `CCOC(=O)[C@H](CCc1ccccc1)N[C@H]1CS[C@H](c2cccs2)CN(CC(=O)O)C1=O`, the outcome in assay [1], in [2], in assay [3], in assay [7], in assay [8] and in assay [6] was inactive. The Potency entry in assay [4] and in assay [5] was “inactive” throughout.

As for `CC(=O)Oc1ccc(C(C)=O)cc1`, the result in [1], in [2], in [3], in [7] and in [6] was inactive. For the same molecule, the Potency entry in assay [4] and in assay [5] was “inactive” in each case.

Consider `CNCCc1ccccn1`, for which the molecule was classed as inactive in [1], in [2], in assay [3], in assay [7] and in assay [6]. In addition, the Potency result in assay [4] and in [5] was “inactive” in each case.

On to `C[C@@H]1CC[C@@]2(OC1)O[C@H]1C[C@H]3[C@@H]4CC[C@H]5C[C@@H](O)CC[C@]5(C)[C@H]4CC(=O)[C@]3(C)[C@H]1[C@@H]2C`, for which the viability change, negative = cytotoxic is -4.38% [at 8.39 µM] in assay [1] and 0.938% [at 8.39 µM] in [2]. The activity change in [3] is -0.0264% [at 8.39 µM]. In addition, in assay [4], the activity change, negative = inhibition was 0.87% [at 8.39 µM]. Further, the activity change, negative = cytotoxicity in assay [7] is 0.258% [at 8.39 µM]; in assay [5], 3.8% [at 8.39 µM]; in assay [6], 3.19% [at 8.39 µM].
